Assay results: PubChem BioAssay AID1159580 (chemical genetic matrix, 2015)
Among all 5,500 compounds or so, about 2,000 (36%) were called active. Inconclusive results (about 18%) are left out. Cut-off read from the data, not from the text of the source: active = normalized growth mostly below about 0.91 (no sharp cut-off); inconclusive = no clear call, values can overlap the other calls; inactive = mostly above about 0.92. Some of the results follow.

Test: chemical genetic growth profiling, strain panel (AID 1159580);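 note: tested at 20 µM; growth read once vehicle control cultures reached saturation at 30 °C; 1 = growth at the plate median or of vehicle wells; lower values mean less growth of the strain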
Conditions: growth OD

Measured: normalized growth

CCOC(=O)/C=C(\C)OP(=O)(OC)OC
inactive: S. cerevisiae deletion strains, locus YAL013W, strain DEP1, stronger effect = lower value 0.973 | S. cerevisiae deletion strains, locus YBR021W, strain FUR4, stronger effect = lower value 1.02 | S. cerevisiae deletion strains, locus YBR229C, strain ROT2, stronger effect = lower value 0.948 | S. cerevisiae deletion strains, locus YCL029C, strain bik1, stronger effect = lower value 0.989 | S. cerevisiae deletion strains, locus YDL035C, strain GPR1, stronger effect = lower value 0.981 | S. cerevisiae deletion strains, locus YDL074C, strain BRE1, stronger effect = lower value 0.937 | S. cerevisiae deletion strains, locus YDL101C, strain DUN1, stronger effect = lower value 0.967 | S. cerevisiae deletion strains, locus YDL134C, strain PPH21, stronger effect = lower value 0.989 | S. cerevisiae deletion strains, locus YDL185W, strain tfp1, stronger effect = lower value 0.983 | S. cerevisiae deletion strains, locus YDL192W, strain arf1, stronger effect = lower value 0.992 | S. cerevisiae deletion strains, locus YDR101C, strain arx1, stronger effect = lower value 1 | S. cerevisiae deletion strains, locus YDR150W, strain NUM1, stronger effect = lower value 0.989 | S. cerevisiae deletion strains, locus YDR162C, strain NBP2, stronger effect = lower value 0.982 | S. cerevisiae deletion strains, locus YDR318W, strain mcm21, stronger effect = lower value 0.987 | S. cerevisiae deletion strains, locus YDR388W, stronger effect = lower value 1.01 | S. cerevisiae deletion strains, locus YDR502C, strain sam2, stronger effect = lower value 0.996 | S. cerevisiae deletion strains, locus YEL061C, strain CIN8, stronger effect = lower value 0.99 | S. cerevisiae deletion strains, locus YER110C, stronger effect = lower value 0.992 | S. cerevisiae deletion strains, locus YER155C, strain BEM2, stronger effect = lower value 0.984 | S. cerevisiae deletion strains, locus YER167W, strain BCK2, stronger effect = lower value 0.988 | S. cerevisiae deletion strains, locus YGL078C, strain dbp3, stronger effect = lower value 1.01 | S. cerevisiae deletion strains, locus YGL086W, strain mad1, stronger effect = lower value 0.993 | S. cerevisiae deletion strains, locus YGL248W, strain PDE1, stronger effect = lower value 0.977 | S. cerevisiae deletion strains, locus YGR078C, strain PAC10, stronger effect = lower value 0.983 | S. cerevisiae deletion strains, locus YGR135W, strain pre9, stronger effect = lower value 0.988 | S. cerevisiae deletion strains, locus YGR229C, strain SMI1, stronger effect = lower value 0.984 | S. cerevisiae deletion strains, locus YGR252W, strain gcn5, stronger effect = lower value 0.998 | S. cerevisiae deletion strains, locus YHR030C, strain SLT2, stronger effect = lower value 0.99 | S. cerevisiae deletion strains, locus YHR079C, strain IRE1 (second series), stronger effect = lower value 1 | S. cerevisiae deletion strains, locus YHR094C, strain hxt1, stronger effect = lower value 1.01 | S. cerevisiae deletion strains, locus YHR129C, strain ARP1, stronger effect = lower value 0.974 | S. cerevisiae deletion strains, locus YHR200W, strain rpn10, stronger effect = lower value 0.994 | S. cerevisiae deletion strains, locus YIL066C, strain RNR3, stronger effect = lower value 0.985 | S. cerevisiae deletion strains, locus YIL073C, strain SPO22, stronger effect = lower value 1.03 | S. cerevisiae deletion strains, locus YIL125W, strain kgd1, stronger effect = lower value 0.993 | S. cerevisiae deletion strains, locus YIR030C, strain dcg1, stronger effect = lower value 0.996 | S. cerevisiae deletion strains, locus YJL095W, strain BCK1, stronger effect = lower value 0.994 | S. cerevisiae deletion strains, locus YJL134W, strain LCB3, stronger effect = lower value 0.987 | S. cerevisiae deletion strains, locus YJL168C, strain set2, stronger effect = lower value 0.991 | S. cerevisiae deletion strains, locus YJL187C, strain SWE1 (second series), stronger effect = lower value 0.983 | S. cerevisiae deletion strains, locus YJR043C, strain POL32, stronger effect = lower value 0.985 | S. cerevisiae deletion strains, locus YJR075W, strain HOC1, stronger effect = lower value 0.983 | S. cerevisiae deletion strains, locus YKL009W, strain mrt4, stronger effect = lower value 0.947 | S. cerevisiae deletion strains, locus YKL068W, stronger effect = lower value 0.998 | S. cerevisiae deletion strains, locus YKL085W, strain MDH1 (second series), stronger effect = lower value 0.989 | S. cerevisiae deletion strains, locus YKL085W, strain MDH1, stronger effect = lower value 0.989 | S. cerevisiae deletion strains, locus YKL190W, strain CNB1, stronger effect = lower value 0.995 | S. cerevisiae deletion strains, locus YKR001C, strain vps1, stronger effect = lower value 1 | S. cerevisiae deletion strains, locus YLR039C, strain RIC1, stronger effect = lower value 0.976 | S. cerevisiae deletion strains, locus YLR058C, strain SHM2, stronger effect = lower value 0.981 | S. cerevisiae deletion strains, locus YLR102C, strain apc9, stronger effect = lower value 0.993 | S. cerevisiae deletion strains, locus YLR262C, strain YPT6, stronger effect = lower value 0.977 | S. cerevisiae deletion strains, locus YLR268W, strain sec22, stronger effect = lower value 0.998 | S. cerevisiae deletion strains, locus YLR330W, strain CHS5, stronger effect = lower value 0.986 | S. cerevisiae deletion strains, locus YLR342W, strain FKS1 (second series), stronger effect = lower value 1.02 | S. cerevisiae deletion strains, locus YLR371W, strain rom2, stronger effect = lower value 0.996 | S. cerevisiae deletion strains, locus YLR418C, strain cdc73, stronger effect = lower value 1.01 | S. cerevisiae deletion strains, locus YML016C, strain PPZ1, stronger effect = lower value 0.986 | S. cerevisiae deletion strains, locus YML032C, strain rad52, stronger effect = lower value 1 | S. cerevisiae deletion strains, locus YML124C, strain tub3, stronger effect = lower value 1 | S. cerevisiae deletion strains, locus YMR078C, strain ctf18, stronger effect = lower value 0.999 | S. cerevisiae deletion strains, locus YMR223W, strain ubp8, stronger effect = lower value 0.996 | S. cerevisiae deletion strains, locus YMR263W, strain SAP30, stronger effect = lower value 0.987 | S. cerevisiae deletion strains, locus YMR307W, strain GAS1, stronger effect = lower value 1.04 | S. cerevisiae deletion strains, locus YNL067W, strain RPL9B, stronger effect = lower value 0.982 | S. cerevisiae deletion strains, locus YNL128W, strain TEP1, stronger effect = lower value 0.951 | S. cerevisiae deletion strains, locus YNL153C, strain GIM3, stronger effect = lower value 0.985 | S. cerevisiae deletion strains, locus YNL233W, strain BNI4, stronger effect = lower value 0.997 | S. cerevisiae deletion strains, locus YNL250W, strain rad50, stronger effect = lower value 0.983 | S. cerevisiae deletion strains, locus YNL271C, strain bni1, stronger effect = lower value 1 | S. cerevisiae deletion strains, locus YNL298W, strain CLA4, stronger effect = lower value 1.01 | S. cerevisiae deletion strains, locus YNL307C, strain MCK1, stronger effect = lower value 1.01 | S. cerevisiae deletion strains, locus YNL322C, strain KRE1, stronger effect = lower value 0.977 | S. cerevisiae deletion strains, locus YNR052C, strain pop2, stronger effect = lower value 0.996 | S. cerevisiae deletion strains, locus YOL006C, strain TOP1, stronger effect = lower value 0.926 | S. cerevisiae deletion strains, locus YOL012C, strain htz1 0.854 | S. cerevisiae deletion strains, locus YOL147C, strain pex11, stronger effect = lower value 1.01 | S. cerevisiae deletion strains, locus YOR061W, strain CKA2, stronger effect = lower value 0.961 | S. cerevisiae deletion strains, locus YOR069W, strain VPS5, stronger effect = lower value 0.99 | S. cerevisiae deletion strains, locus YOR136W, strain idh2, stronger effect = lower value 0.993 | S. cerevisiae deletion strains, locus YOR144C, strain elg1, stronger effect = lower value 0.997 | S. cerevisiae deletion strains, locus YOR184W, strain ser1, stronger effect = lower value 1.01 | S. cerevisiae deletion strains, locus YOR316C, strain cot1, stronger effect = lower value 0.981 | S. cerevisiae deletion strains, locus YPL055C, strain LGE1, stronger effect = lower value 0.975 | S. cerevisiae deletion strains, locus YPL241C, strain CIN2, stronger effect = lower value 0.993 | S. cerevisiae deletion strains, locus YPR119W, strain clb2, stronger effect = lower value 1 | S. cerevisiae deletion strains, locus YPR141C, strain kar3, stronger effect = lower value 0.991 | S. cerevisiae deletion strains, locus YPR163C, strain tif3, stronger effect = lower value 1.01 | S. cerevisiae deletion strains, locus YPR167C, strain met16, stronger effect = lower value 0.995 | S. cerevisiae deletion strains, strain wtn01, stronger effect = lower value 1 | S. cerevisiae strains, strain wild type, stronger effect = lower value 0.985
